Among the data in PubChem BioAssay (NCI) are growth values, retold here.

Experiment in all cases: NCI-60 one-dose screen, 48 h (100 = growth as untreated, 0 = no growth, -100 = all killed)
Settings in all cases: 10 µM unless noted

Test [1] deals with NCI-H23 lung.
For test [2], the system named is NCI-H226 lung.
For test [3], the system named is NCI-H322M lung.
Test [4] relates to HOP-62 NSCLC.
For test [5], the system named is NCI-H460 lung.
Test [6] deals with HOP-92 NSCLC.
For test [7], the system named is NCI-H522 lung.
In test [8] the test system is A549/ATCC NSCLC.
The subject of test [9] is 786-0 renal.
Test [10] concerns DU-145 prostate.
Test [11] concerns K-562 leukemia.
In test [12] the test system is MALME-3M melanoma.
In test [13] the test system is MDA-MB-231 breast.
The subject of test [14] is RXF 393 renal.
Test [15] deals with SF-268 CNS.
For test [16], the system named is SF-295 CNS.
Test [17] relates to SF-539 CNS.
The test system of test [18] is UACC-257 melanoma.
Test [19] relates to M14 melanoma.
The subject of test [20] is COLO 205 colon.

Compounds without any hit were thinned out: in the full panel of roughly 83,000, 20% have a hit.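 Growth was measured after 48 h exposure to one concentration of compound in 96-well plates. Values under 10 count as active.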 A number with no mark means an inactive call. Activity calls are given as the source filed them.

Regarding `COc1cc(C(=O)c2cc(C)c3[nH]c4ccc(Cl)cc4c3c2C)cc(OC)c1OC`, the growth is 13.8% in test [1]; 54.8% in test [2]; 33% in test [3]; 40% in [4]; 4.97% (active) in test [5]; 38.6% in [6]. Also, the growth in test [7] was 35.5%; in test [8], 19.6%; in [9], 19.6%; in test [10] it was -19.7% (active); in test [11], 13.6%; in test [12], 27.9%. The growth in [13] was 22.1%; in test [14], 36.6%; in [15] it was 25.5%; in [16], 4.51% (active); in test [17], -10.1% (active); in test [18], 68%. Further, the growth in [19] is 17.5%.
For the compound `CCc1ccccc1-n1c(-c2ccc(Cl)cc2)cc(-c2ccc(OC)cc2)c(C#N)c1=O`, the growth in test [1] was 102%; in test [2], 108%; in test [3], 126%; in [4] it was 103%; in test [5], 99.7%; in [6] it was 63.5%. For the same compound, the growth was 84.8% in test [7]; 103% in test [8]; 92% in test [9]; 117% in [20]; 94.6% in [10]; 101% in test [11]. Further, the growth in test [12] was 148%; in [13], 92.7%; in [14], 97.5%; in test [15], 93.4%; in test [16] it was 93.2%; in [17], 102%. For the same compound, the results for the growth in [18] and in test [19] were 112% and 93.4%, respectively.
For `CCOC(=O)c1ccc(N2NC(=O)/C(=C/c3ccc([N+](=O)[O-])o3)C2=O)cc1`, the growth in [1] is 108%; in test [2], 120%; in [3], 99.8%; in test [4] it was 109%; in test [5] it was 111%; in test [6], 105%. Moreover, the growth in [7] is 60.7%; in [8] it was -1.33% (active); in [9] it was 116%; in test [20] it was 129%; in test [10] it was 113%; in [11], 114%. The growth was 105% in test [12]; 133% in [13]; 44% in test [14]; 99.8% in test [15]; 118% in [16]; 108% in test [17]. The figures for the growth in [18] and in test [19] were 90.7% and 116%, respectively.
As to `Fc1ccc(CNc2c3ccccc3nc3ccccc23)cc1F`, the growth in test [1] is 35.2%; in test [2], 47.6%; in [3] it was 39%; in test [4] it was 51.3%; in test [5], 14.6%; in [6], -8.56% (active). Further, the growth in [7] was 37%; in test [8], 29.1%; in [9], 31.4%; in [20], 16.1%; in test [10] it was 39.5%; in test [11] it was 12.3%. Moreover, the growth in test [12] was 50.7%; in test [13], 34.8%; in test [14], 7.37% (active); in test [15], 57.2%; in test [16], 29.8%; in test [17], 22.1%. The growth in test [18] was 65.1%; in test [19] it was 43.1%.
On to `COc1ccc(NC(=O)c2nc(-c3cc(OC)c(OC)c(OC)c3)n(-c3cccc4ccccc34)n2)cc1OC`, for which the growth in [1] was 45.4%; in test [2], 44.9%; in [3], 44.8%; in [4], 42.1%; in [5] it was 49.6%; in [6], 46.4%. Besides, the growth in test [7] is 21.8%; in test [8] it was 50.6%; in [9], 31.8%; in [20] it was 37.1%; in test [10], 70.4%; in [11] it was 35.4%. Further, the growth in test [12] is 52.8%; in test [13], 27%; in test [14] it was 66.1%; in test [15], 58.6%; in [16] it was 52.6%; in [17], 35%. Besides, the growth in [18] is 57.5%; in test [19], 48%.
Regarding `O=S(=O)(NCCCNc1cc(-c2c(-c3cccc(O)c3)nc3sccn23)ccn1)c1cccc(Cl)c1`, the growth is 49.1% in test [1]; 61.5% in test [2]; 85.5% in test [3]; 72.8% in [4]; 47.3% in test [5]; 111% in test [6]. The growth in test [7] was 44.1%; in [8], 66.5%; in [9], 54.8%; in [20], 46.3%; in [10], 55.9%; in [11] it was 25.4%. Also, the growth in test [12] was 48.2%; in [13], 73.6%; in test [14] it was 41.1%; in test [15] it was 44.3%; in test [16], 49.3%; in test [17], 77.4%. The growth in test [18] was 68.4%; in test [19], 41.7%.
In the case of `COc1cc(C2CC(=O)Nc3c2c(C)nn3-c2nc3ccccc3[nH]2)c(OC)c2c1OCO2` (stereo not drawn), the growth in [1] was 86.9%; in test [2], 84.8%; in test [3], 86.9%; in test [4], 75.8%; in test [5], 66.7%; in test [6] it was 85%. Further, the growth was 71.2% in test [7]; 52.4% in test [8]; 78.6% in test [9]; 88.5% in test [10]; 17.2% in test [11]; 73.9% in test [12]. The growth is 73.4% in [13]; 73.2% in test [14]; 71% in test [15]; 36.9% in test [16]; 78.4% in [17]; 85.5% in test [18]. Further, the growth in [19] is 52.1%.
